The record followed here is ChEMBL document CHEMBL3988442, “University of Dundee, Small-Polar-MMV Screening Library” (2021).

Where “and” joins values, the source holds several entries; their conditions need not be identical. Equal values may be shown once. For some of these results: Entries with a potency or affinity are not part of this list.

The target of assay [1] is Protein translocase subunit SecA (Escherichia coli (strain K12)) (UniProt P10408). The assay can be described thus: Assay to Identify E. coli SecA ATPase Inhibitors. The class given is functional. Further details: scale not given: direction of the effect not stated beside the values. As to conditions: 30 µM.
Protein translocase subunit SecA (Escherichia coli (strain K12)), sequence (P10408 whole entry): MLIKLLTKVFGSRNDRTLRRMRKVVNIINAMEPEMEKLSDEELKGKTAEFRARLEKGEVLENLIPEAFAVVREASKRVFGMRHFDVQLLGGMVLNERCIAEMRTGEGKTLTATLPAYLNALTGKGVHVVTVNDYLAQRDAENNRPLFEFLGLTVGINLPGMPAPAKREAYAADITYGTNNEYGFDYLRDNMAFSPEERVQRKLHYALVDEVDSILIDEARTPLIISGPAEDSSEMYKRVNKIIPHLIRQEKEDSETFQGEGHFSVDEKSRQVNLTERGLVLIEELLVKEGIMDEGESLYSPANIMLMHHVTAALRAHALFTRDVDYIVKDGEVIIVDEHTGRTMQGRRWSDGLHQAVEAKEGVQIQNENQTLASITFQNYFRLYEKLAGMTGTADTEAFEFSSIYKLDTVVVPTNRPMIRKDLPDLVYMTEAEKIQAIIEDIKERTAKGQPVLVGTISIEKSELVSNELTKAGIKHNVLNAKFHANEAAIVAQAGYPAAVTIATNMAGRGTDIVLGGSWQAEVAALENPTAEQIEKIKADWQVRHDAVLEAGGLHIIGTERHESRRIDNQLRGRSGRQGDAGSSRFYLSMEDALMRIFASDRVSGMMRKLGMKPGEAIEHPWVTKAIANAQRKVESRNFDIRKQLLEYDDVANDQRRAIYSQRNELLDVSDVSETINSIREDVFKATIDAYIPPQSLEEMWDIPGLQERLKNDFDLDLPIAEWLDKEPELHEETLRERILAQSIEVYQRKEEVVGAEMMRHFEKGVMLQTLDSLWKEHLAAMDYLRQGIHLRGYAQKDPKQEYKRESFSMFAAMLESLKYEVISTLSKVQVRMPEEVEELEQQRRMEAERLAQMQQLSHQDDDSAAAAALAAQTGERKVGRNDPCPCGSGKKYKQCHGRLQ
For assay [2], the target named is T1, Ubiquitin-activating enzyme e1, putative (Leishmania donovani (strain BPK282A1)) (UniProt E9BSI1).
T1 sequence (whole entry): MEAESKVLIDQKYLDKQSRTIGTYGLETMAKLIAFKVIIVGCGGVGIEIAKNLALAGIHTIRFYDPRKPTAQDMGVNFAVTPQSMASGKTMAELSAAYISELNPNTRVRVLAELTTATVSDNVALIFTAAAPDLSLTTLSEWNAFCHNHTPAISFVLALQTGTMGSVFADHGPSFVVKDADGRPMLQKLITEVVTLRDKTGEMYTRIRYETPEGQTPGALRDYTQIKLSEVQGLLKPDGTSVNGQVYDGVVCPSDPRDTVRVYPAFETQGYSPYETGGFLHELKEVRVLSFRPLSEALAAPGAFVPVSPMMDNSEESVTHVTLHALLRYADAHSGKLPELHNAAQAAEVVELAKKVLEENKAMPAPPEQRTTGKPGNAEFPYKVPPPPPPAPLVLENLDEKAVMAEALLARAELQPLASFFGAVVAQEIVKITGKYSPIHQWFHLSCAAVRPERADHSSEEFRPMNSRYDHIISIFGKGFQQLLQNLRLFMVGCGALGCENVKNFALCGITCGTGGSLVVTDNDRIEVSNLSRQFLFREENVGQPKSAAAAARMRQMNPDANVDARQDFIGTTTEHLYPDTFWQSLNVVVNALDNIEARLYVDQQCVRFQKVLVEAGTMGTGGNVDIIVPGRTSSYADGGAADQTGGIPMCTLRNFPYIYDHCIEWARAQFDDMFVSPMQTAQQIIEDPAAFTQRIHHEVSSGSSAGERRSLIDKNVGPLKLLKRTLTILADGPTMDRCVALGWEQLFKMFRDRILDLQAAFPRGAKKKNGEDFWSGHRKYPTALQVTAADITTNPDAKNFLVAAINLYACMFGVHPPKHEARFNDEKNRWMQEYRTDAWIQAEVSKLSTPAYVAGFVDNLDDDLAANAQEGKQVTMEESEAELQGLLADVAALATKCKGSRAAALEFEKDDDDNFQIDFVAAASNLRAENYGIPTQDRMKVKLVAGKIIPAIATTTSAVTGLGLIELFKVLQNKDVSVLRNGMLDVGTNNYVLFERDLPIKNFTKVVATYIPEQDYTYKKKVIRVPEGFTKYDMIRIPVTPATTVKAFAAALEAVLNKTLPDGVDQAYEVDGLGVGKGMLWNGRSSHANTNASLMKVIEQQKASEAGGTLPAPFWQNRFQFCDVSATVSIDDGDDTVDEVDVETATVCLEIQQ
The assay can be described thus: Leishmania donovani Ubiquitin Activating Enzyme (LdE1). Further details: scale not given: direction of the effect not stated beside the values. Type of assay: functional. The following applies: 30 µM.

For assay [3], the target named is T2, Aspartate--tRNA(Asp/Asn) ligase (Mycobacterium tuberculosis (strain ATCC 25618 / H37Rv)) (UniProt P9WFW3). Further: in the data most compounds retested in dose-response had high values.
T2 sequence (whole entry): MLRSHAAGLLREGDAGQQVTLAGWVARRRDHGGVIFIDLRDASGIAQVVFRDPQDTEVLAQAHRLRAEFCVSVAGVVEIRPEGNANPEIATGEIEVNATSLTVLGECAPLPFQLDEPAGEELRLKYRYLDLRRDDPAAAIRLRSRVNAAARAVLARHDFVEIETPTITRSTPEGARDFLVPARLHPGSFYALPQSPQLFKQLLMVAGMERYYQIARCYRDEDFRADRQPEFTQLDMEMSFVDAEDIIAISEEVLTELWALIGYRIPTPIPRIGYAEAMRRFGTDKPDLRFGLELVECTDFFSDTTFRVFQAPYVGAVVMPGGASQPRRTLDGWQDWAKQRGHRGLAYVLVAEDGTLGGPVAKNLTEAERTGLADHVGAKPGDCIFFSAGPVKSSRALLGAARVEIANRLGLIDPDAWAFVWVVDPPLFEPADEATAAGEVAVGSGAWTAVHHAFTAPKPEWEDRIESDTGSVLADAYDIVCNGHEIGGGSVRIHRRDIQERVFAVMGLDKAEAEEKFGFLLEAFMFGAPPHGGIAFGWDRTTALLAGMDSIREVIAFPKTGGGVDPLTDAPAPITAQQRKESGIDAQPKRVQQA
The experiment in a line: Assay for Asp RNA synthetase-1 from Mycobacterium tuberculosis. The following applies: 30 µM. Further details: scale not given: direction of the effect not stated beside the values. The class given is functional.

The target of assay [4] is AMP-activated protein kinase, AMPK (Homo sapiens) (UniProt P54646+O43741+P54619+Q9UGJ0+Q9Y478+Q13131+Q9UGI9). The experiment in a line: AMP-dependent Kinase enzyme assay. An in vitro enzyme assay that detects ADP turnover that is directly proportional to AMPK activity. This uses naive AMPK that is activated during the assay with MK-8722. The class given is functional. Set-up: scale not given: direction of the effect not stated beside the values. As to conditions: 30 µM.

The target of assay [5] is Sialic acid-binding Ig-like lectin 9 (Homo sapiens) (UniProt Q9Y336). The experiment in a line: Hs-Siglec9 ALPHAscreen SOP 20170721. Set-up: scale not given: direction of the effect not stated beside the values. As to conditions: 10 µM.
Sialic acid-binding Ig-like lectin 9 (Homo sapiens), sequence (Q9Y336 whole entry): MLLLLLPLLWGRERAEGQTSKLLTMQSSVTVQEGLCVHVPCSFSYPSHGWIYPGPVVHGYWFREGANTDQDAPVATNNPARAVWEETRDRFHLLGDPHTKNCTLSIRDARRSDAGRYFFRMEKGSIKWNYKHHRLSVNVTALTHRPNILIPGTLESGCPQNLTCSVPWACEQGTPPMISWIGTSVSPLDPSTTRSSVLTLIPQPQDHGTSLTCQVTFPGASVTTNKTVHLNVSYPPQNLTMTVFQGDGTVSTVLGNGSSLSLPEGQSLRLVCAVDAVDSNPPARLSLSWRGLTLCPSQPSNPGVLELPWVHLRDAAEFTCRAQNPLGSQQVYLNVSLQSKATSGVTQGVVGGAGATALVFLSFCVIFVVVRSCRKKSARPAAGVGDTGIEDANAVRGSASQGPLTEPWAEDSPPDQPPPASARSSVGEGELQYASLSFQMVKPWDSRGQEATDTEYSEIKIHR
The test system of the next assay is Trypanosoma cruzi. The experiment in a line: Trypanosoma cruzi phosphomannomutase and mannose-1-phosphate guanylyltransferase assay. The class given is functional. Further details: scale not given: direction of the effect not stated beside the values. The following applies: 10 µM.
Assay [6] deals with T3, Arginase-2, mitochondrial (Homo sapiens) (UniProt P78540).
T3 sequence (whole entry): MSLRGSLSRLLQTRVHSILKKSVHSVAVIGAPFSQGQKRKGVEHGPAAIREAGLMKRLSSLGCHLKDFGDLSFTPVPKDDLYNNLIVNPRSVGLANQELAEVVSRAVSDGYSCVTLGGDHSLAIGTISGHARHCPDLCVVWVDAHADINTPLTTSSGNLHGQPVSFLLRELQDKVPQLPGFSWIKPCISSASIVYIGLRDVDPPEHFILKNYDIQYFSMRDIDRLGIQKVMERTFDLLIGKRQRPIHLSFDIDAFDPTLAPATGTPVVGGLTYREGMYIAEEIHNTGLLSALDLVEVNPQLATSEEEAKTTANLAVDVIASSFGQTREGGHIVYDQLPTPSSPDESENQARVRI
The assay can be described thus: in vitro enzyme assay to detect the production of urea directly proportional to the activity of Arginase II. The class given is functional. Set-up: scale not given: in the data most compounds retested in dose-response had high values. As to conditions: 33.3 µM.

Assay [7] has as its target T4, Proteasome subunit beta (Trypanosoma cruzi) (UniProt O96673).
T4 sequence (whole entry): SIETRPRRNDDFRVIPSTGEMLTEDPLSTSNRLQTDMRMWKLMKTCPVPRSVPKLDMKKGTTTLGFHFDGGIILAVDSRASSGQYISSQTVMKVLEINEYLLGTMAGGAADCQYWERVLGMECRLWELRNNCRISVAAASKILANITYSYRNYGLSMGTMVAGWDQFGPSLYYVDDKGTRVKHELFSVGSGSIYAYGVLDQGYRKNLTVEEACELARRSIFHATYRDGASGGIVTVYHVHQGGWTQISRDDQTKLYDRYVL
The assay can be described thus: Trypanosoma cruzi proteasome chymotrypsin-like activity (TcProtChymo) assay. Type of assay: functional. Further details: scale not given: in the data most compounds retested in dose-response had high values. As to conditions: 9.37 µM.

The test system of another assay is N/A. The assay can be described thus: Trypanosoma cruzi proteasome luciferase counter-screen. Further details: scale not given: direction of the effect not stated beside the values. The following applies: 9.37 µM. Type of assay: functional. Background: Counterscreens check selectivity or assay interference.
A further assay is filed under the species Homo sapiens. The assay can be described thus: To identify inhibition of the IFN signalling (Jak-Stat) pathway via expression of an eGFP reporter gene under the control of an IFN-stimulated response element (ISRE) containing MxA promoter. Type of assay: functional. The following applies: 30 µM. Further details: scale not given: direction of the effect not stated beside the values. On the technique in general: Reporter assays use an easily measured gene product as a stand-in for the process of interest.

Assay [8] deals with Shiga toxin 2 (Escherichia coli O157:H7) (UniProt P09385+P09386). The experiment in a line: E. coli 0.157:H7 Shiga Toxin SOP - stx2 screening assay. The class given is functional. Further details: scale not given: direction of the effect not stated beside the values. The following applies: 30 µM.
Assay [9] has as its target T5, Tyrosyl-tRNA synthetase, putative (Trypanosoma cruzi (strain CL Brener)) (UniProt Q4DSP6).
T5 sequence (whole entry): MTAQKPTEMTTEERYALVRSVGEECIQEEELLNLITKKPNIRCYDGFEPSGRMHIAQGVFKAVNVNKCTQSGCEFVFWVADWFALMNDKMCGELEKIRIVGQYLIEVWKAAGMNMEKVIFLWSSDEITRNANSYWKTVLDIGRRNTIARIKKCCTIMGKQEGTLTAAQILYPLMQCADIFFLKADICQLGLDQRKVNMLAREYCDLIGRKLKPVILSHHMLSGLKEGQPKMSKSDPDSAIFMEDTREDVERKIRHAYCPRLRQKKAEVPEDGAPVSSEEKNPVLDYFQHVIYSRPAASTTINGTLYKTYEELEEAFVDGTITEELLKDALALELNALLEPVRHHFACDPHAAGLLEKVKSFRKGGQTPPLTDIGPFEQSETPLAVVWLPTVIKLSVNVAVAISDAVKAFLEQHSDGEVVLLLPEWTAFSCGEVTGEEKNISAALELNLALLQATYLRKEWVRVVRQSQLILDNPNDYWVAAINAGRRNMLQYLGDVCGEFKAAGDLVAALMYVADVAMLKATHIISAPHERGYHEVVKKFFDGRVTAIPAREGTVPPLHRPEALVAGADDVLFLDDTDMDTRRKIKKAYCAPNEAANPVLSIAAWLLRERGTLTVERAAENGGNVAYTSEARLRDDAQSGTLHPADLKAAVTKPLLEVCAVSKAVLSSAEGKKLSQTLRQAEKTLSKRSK
The experiment in a line: Trypanosoma cruzi tyrosyl tRNA synthetase (TcYRS) _High Tyrosine SOP. The class given is functional. Set-up: scale not given: in the data most compounds retested in dose-response had high values. The following applies: 30 µM.

Assay [10] has as its target T5, Tyrosyl-tRNA synthetase, putative (Trypanosoma cruzi (strain CL Brener)). The assay can be described thus: Trypanosoma cruzi tyrosyl tRNA synthetase (TcYRS) SOP. The class given is functional. Set-up: scale not given: direction of the effect not stated beside the values. As to conditions: 30 µM.
The target in assay [11] is Chromo domain-containing protein 1 (Saccharomyces cerevisiae (strain ATCC 204508 / S288c) (Baker's yeast)) (UniProt P32657). The assay can be described thus: ScCHD-1 Enzyme Inhibition Assay. The class given is functional. Further details: scale not given: in the data most compounds retested in dose-response had high values. As to conditions: 30 µM.
Chromo domain-containing protein 1 (Saccharomyces cerevisiae (strain ATCC 204508 / S288c) (Baker's yeast)), sequence (P32657 whole entry, the tested form may be a part): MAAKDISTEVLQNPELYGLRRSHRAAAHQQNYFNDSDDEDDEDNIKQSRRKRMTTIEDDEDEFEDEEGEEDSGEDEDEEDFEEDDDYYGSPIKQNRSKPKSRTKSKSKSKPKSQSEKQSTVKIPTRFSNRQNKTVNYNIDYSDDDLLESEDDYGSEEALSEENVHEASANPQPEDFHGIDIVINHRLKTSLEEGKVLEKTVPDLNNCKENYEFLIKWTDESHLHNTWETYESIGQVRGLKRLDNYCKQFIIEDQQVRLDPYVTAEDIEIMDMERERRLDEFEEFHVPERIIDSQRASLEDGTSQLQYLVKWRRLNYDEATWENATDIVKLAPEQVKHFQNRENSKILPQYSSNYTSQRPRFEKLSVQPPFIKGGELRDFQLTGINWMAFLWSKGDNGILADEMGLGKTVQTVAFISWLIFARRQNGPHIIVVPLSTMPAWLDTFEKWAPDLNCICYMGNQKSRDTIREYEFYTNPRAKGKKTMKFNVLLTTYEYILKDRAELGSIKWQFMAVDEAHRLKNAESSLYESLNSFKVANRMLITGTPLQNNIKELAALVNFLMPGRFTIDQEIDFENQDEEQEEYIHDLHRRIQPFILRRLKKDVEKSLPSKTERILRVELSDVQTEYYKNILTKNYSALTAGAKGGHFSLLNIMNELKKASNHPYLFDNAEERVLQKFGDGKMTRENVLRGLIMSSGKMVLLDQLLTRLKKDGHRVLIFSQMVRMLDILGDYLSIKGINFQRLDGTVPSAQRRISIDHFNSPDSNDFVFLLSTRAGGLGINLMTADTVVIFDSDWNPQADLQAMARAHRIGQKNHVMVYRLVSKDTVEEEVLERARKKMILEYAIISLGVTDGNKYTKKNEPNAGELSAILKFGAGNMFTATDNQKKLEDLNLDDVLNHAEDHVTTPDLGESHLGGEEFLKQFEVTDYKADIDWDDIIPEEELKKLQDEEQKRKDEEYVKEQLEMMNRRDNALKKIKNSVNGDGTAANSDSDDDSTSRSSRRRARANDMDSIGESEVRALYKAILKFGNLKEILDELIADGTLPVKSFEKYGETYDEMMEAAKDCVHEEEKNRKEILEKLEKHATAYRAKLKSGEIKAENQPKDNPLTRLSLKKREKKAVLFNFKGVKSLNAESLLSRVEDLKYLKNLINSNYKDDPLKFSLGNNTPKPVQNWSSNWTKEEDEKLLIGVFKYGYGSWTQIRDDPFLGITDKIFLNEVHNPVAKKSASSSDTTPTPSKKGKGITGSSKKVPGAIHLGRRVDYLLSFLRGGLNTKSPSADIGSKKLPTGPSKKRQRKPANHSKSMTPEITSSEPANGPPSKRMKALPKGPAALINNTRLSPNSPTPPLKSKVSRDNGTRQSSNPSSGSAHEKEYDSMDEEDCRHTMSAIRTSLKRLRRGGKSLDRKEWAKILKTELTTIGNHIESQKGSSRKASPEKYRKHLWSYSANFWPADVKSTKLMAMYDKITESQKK
Assay [12] concerns the target T6, Methionyl-tRNA synthetase, putative (Leishmania donovani (strain BPK282A1)) (UniProt E9BF75).
T6 sequence (whole entry): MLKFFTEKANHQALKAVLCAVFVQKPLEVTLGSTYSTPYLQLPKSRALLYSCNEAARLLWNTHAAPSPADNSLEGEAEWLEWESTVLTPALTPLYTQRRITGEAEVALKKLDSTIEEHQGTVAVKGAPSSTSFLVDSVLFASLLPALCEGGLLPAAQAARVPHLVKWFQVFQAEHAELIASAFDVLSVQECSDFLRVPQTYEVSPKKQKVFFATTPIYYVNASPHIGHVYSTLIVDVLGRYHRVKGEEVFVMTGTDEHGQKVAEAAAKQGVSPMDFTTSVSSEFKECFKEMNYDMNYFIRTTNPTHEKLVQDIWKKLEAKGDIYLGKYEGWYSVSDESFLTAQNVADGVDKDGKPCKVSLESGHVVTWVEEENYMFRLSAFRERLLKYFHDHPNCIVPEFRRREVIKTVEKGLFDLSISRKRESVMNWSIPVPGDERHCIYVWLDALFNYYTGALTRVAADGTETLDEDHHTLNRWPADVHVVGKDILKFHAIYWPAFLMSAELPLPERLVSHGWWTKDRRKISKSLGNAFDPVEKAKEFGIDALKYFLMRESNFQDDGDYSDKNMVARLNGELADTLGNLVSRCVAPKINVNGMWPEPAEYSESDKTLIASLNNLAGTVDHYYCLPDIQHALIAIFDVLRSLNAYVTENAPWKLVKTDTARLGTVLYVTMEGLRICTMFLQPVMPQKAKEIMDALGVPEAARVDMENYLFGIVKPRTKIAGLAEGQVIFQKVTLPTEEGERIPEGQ
The assay can be described thus: Leishmania donovani Methionine tRNA synthetase (LdMetRS):v7. Dose response assay. The class given is functional. Set-up: conc 80 nM, time 150 minutes.

In the case of `CC(C)=CCN1C[C@H]2CC[C@@H]1CN(C(=O)c1c[nH]c(=O)c(Cl)c1)C2`, the Percent Effect in [1] is -4.07%; in [2], 5.48%; in assay [3], 4.22%; in assay [4], 2.02%; in [5], 1.06%; in the assay on Trypanosoma cruzi it was -5.16%. Moreover, the Percent Effect in [6] is -8.38%; in assay [7], 35.6% and 31.4% and 37.8%; in the assay on N/A it was 18.4% and 17.9%; in the assay listed under Homo sapiens it was 7.03%; in assay [8], -38%; in [9] it was 6.25%. For the same compound, the Percent Effect in assay [10] was 13.6%; in assay [11], -2.95%.
As to `FC(F)(F)c1cc(-c2cccs2)nc(N2CCN3CCCC3C2)n1` (stereo unspecified), the PXC50 in assay [12] (MAX_EFFECT 13.05483029) and in [12] (MAX_EFFECT 13.8381201) was < 4 throughout.
Turning to `NCC(O)c1cc(Cl)cc(Cl)c1` (stereo unspecified), the PXC50 in assay [12] (MAX_EFFECT 9.287257019) and in [12] (MAX_EFFECT 13.11787072) was < 3 throughout.
Regarding `O=C(Cc1ccc(F)cc1)N1CCN(CC(O)C2CC2)CC1` (stereo unspecified), the Percent Effect in [1] is -9.94%; in assay [2] it was 5.48%; in [3] it was 0.575%; in assay [4], 0.569%; in assay [5], -4.1%; with Trypanosoma cruzi, -5.09%. The Percent Effect is -3.64% in assay [6]; 6.74% in assay [7]; 10.6% in the assay listed under Homo sapiens; 7.07% in assay [8]; 3.23% in [9]; 10% in assay [10]. Besides, the Percent Effect in assay [11] was -5.88%.
